High-throughput results (PubChem BioAssay)
3T3 cytotox – Cytotoxic Profiling in NIH 3T3 Cell Line of Diverse Libraries Using Quantitative High-Throughput Screening; NIH 3T3 viability, CellTiter-Glo ATP luminescence, 48-72 h; AID 1345082, 2018; Potency, µM (highest dose often 96.7 µM), inactives show at the highest dose activity change, negative = cytotoxicity, usual class: inhibitors; actives 4.3% (n = 94,000); further: nearly all actives have a fitted effect of over 55% in size
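Cells were seeded at 400 per well, treated with pin-transferred compound, and kept 48 or 72 hr at 37 °C before CellTiter-Glo addition and luminescence imaging of cellular ATP.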
FLuc inh – Firefly luciferase inhibition profiling of diverse chemical library using quantitative high-throughput screening; actives 2.5% (n = 76,000); purified P. pyralis luciferase, luminescence, biochemical; Potency, µM (top dose mostly 115 µM), usual class: inhibitors; Luciferin 4-monooxygenase (Photinus pyralis), P08659; further: nearly all actives have a fitted effect of over 65% in size
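FLuc 10nM, D-luciferin 10uM, ATP 10uM, Mg acetate 10mM, Tris acetate pH 7.5, Tween/BSA; cpd qHTS; enzyme added last; CCD luminescence.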
NPR1 antag – Natriuretic polypeptide receptor (hNpr1) antagonism - Primary qHTS | HEK293 hNpr1 GloSensor cGMP, ANP-stimulated luminescence | Potency, µM (series often up to 46.3 µM), inactives show at the top dose activity change, negative = inhibition, actives largely listed as inhibitors | actives 1.6% (n = 76,000); calls by dose curve; further: nearly all actives have a fitted effect of over 60% in size
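Compound pre-incubated 30 min at room temperature on GloSensor-loaded HEK293 cells stably carrying hNpr1 and the pGS-40F cGMP biosensor. Stimulation uses hNppA at 0.1 nM final; luminescence is taken at baseline and 20 min post-agonist.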
HEK293 tox – Cytotoxic Profiling in HEK 293 Cell Line of Diverse Libraries Using Quantitative High-Throughput Screening | HEK 293 viability, ATP luminescence (CellTiter-Glo), 48-72 h | Potency, µM (doses to about 115 µM), for the others: at the top dose activity change, negative = cytotoxicity, hits mostly inhibitors | actives 6.6% (n = 94,000) | AID 1345083, 2018; further: nearly all actives have a fitted effect of over 60% in size
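Luminescence from cellular ATP, measured with CellTiter-Glo, indicates HEK 293 viability. Cells plated at 250 cells/well are treated with compound for 48 or 72 hr at 37 degree Celsius before reagent addition.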
GPT2 inh – Primary qHTS assay for inhibitors of Glutamate pyruvate transaminase 2 (GPT2). Alanine aminotransferase 2 (Homo sapiens), Q8TD30. Recombinant GPT2, coupled pyruvate oxidase/HRP Amplex Red fluorescence. actives 0.25% (n = 100,000). AID 1671188, 2021. Potency, µM (top dose mostly 57.7 µM), inactives show at the highest dose activity change, negative = inhibition, usual class: inhibitors; further: nearly all actives have a fitted effect of over 60% in size
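Fluorescence read-out: pyruvate from GPT2 turnover coupled to pyruvate oxidase, HRP and Amplex Red (0.2mM ThPP, 0.2U/mL PO and HRP, 50uM Amplex final). Substrates 250uM a-KG, 2mM L-alanine; enzyme 10ng/uL; 30 min RT.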
Starred values were filed as active, the others as inactive; i = inactive; ? = inconclusive; / = no result shown; [ ] = remark or other dose. Sampled rows, rich in hits. Any-hit rate of the full collection: about 10%. Unless noted, the call rests on the fitted dose curve; in most records, active means well fitted curve in the direction sought with a large enough effect; inconclusive means small, poorly fitted or top-dose-only effect, or another doubt; inactive means no such curve, though single readings can be large; an effect the other way counts as inactive or inconclusive. On the % scale 0 is the no-effect control and ±100 the full control effect; potency means the concentration at half of the fitted maximal effect.

SMILES	3T3 cytotox	FLuc inh	NPR1 antag	HEK293 tox	GPT2 inh
O=C(Cc1c[nH]c2ncc(-c3cccc(F)c3)cc12)NCc1cccnc1	?	i	?	70.8µM*	0.6%[88.5 µM]
Cc1nnc(-c2cc(-c3cccc(F)c3)ccn2)n1CCc1ccccc1	?	i	0.9%[70.6 µM]	?	4.0%[88.5 µM]
COc1ccc(-c2onc(C)c2C(=O)NCCc2cccs2)cc1	-31.3%	i	-14.0%	35.5µM*	0.6%
COc1ccc2nc([C@H]3CCN(Cc4ccc(C(=O)O)cc4)C3)[nH]c2c1	-5.0%[174 µM]	?	6.1%[70.6 µM]	-1.5%[172 µM]	3.7%[88.5 µM]
COc1ccc(CNC(=O)N2CCn3nnc(CCC(=O)NCc4ccccc4)c3C2)cc1	-29.8%	/	/	-12.8%	i
CC(C)=CCCC(C)=CCCC(C)=CCSc1ccccc1C(=O)O	/	/	/	/	i
CN(C1CCOCC1)C1CCN(C(=O)c2ccnn2C)CC1	-12.2%	i	3.7%	-10.6%	i
O=C1c2c(nc(COc3cccc(Cl)c3)n2Cc2ccccc2)NCCN1CC1CC1	?	i	-15.4%[70.6 µM]	100µM*	-8.0%[88.5 µM]
CC(=O)Nc1ccc(S(=O)(=O)N[C@@H]2C=C[C@@H](c3c(C)nn(-c4ccc(C(C)(C)C)cc4)c3C)C2)cc1	?	44.7µM*	-15.4%	44.7µM*	-5.5%
O=C(NC[C@H]1OC[C@@H](NCc2ccccc2F)[C@@H]1O)c1ccc(F)cc1	-18.3%[174 µM]	i	-1.0%[70.6 µM]	-3.6%[172 µM]	3.3%[88.5 µM]
O=C(NCc1ccccc1)c1ccccc1OC1CN(Cc2cccnc2Cl)C1	?	/	/	44.7µM*	i
Cc1cccc(-c2cccc(CN3CCC(NC(=O)c4ccc(Cl)cc4)CC3)c2)c1	-21.0%	/	/	-30.4%	-6.7%
CN1C[C@@H](NC(=O)Nc2cccc(C#N)c2)C[C@H]1c1nc(-c2ccccn2)no1	-9.0%[174 µM]	i	-2.8%[70.6 µM]	?	-4.4%[88.5 µM]
COc1cccc(CN2Cc3nc(-c4cn[nH]c4)ccc3OCC2=O)c1	35.5µM*	i	-1.9%[70.6 µM]	?	i
CN1CC(=O)N(C2CCNCC2)Cc2c(NC3CCCCC3)ncnc21	-8.5%	/	/	-10.1%	i
O=C(Nc1ccccc1)O[C@@H]1CO[C@H]2[C@@H]1OC[C@@H]2NCc1ccccc1	?	i	0.0%[70.6 µM]	?	1.0%[88.5 µM]
COc1ccc2c(c1)O[C@H]1[C@H](CO)CN([S+](=O)([O-])c3cccs3)[C@@H]21	?	/	/	50.1µM*	/
c1ccc(CCCN2CC[C@H](c3nc4ccccc4[nH]3)C2)cc1	?	?	-20.7%[70.6 µM]	?	i
O=C1CCCCC(C(=O)NCc2ccc3c(c2)OCO3)N1 (stereo unspecified)	i	i	4.0%	7.9%	i
CC(=O)Oc1c(-c2ccc(NC(=O)c3ccco3)cc2)c(-c2cccc(C)c2)nn1-c1ccc(F)cc1	?	?	-25.6%	?	25.1µM*
Cn1c(C(=O)NCC2CC2)nc2nc(-c3ccccc3)c(Cl)cc21	?	i	/	-5.6%[172 µM]	4.4%[88.5 µM]
c1ccc(CN[C@H]2CO[C@H]3[C@@H]2OC[C@@H]3n2cc(CC3CCCCC3)nn2)cc1	35.5µM*	i	-20.4%[70.6 µM]	?	i
CN(C)c1ccc(CN2CCCC3(CC(Cc4ccccc4)=NO3)C2)cc1 (stereo unspecified)	-29.8%	i	11.5%	?	-7.3%
COc1cccc(-c2ccccc2NC(=O)C2CCN(CC=C(C)C)CC2)c1	20µM*	i	4.4%	?	-16.5%
COc1ccc(C)cc1NC(=O)Cn1nc2c(cc1=O)CCCCC2	-1.1%	i	1.9%	2.6%	4.4%
SMILES	3T3 cytotox	FLuc inh	NPR1 antag	HEK293 tox	GPT2 inh
COc1ccc(-c2nccc3c(=O)cc(N(C)C)oc23)cn1	50.1µM*	i	1.7%[70.6 µM]	i	-8.5%[88.5 µM]
CC1(c2noc(C3CC3)n2)CCN(C(=O)CCc2nc3ccc(Cl)cc3[nH]2)CC1	-23.1%	i	-19.8%	?	i
COc1cccc(CNC(=O)CNC(=O)c2cccc(-c3ccc(C(F)(F)F)cc3)c2)c1	?	/	/	22.4µM*	0.7%
CN1C[C@@H](NS(=O)(=O)c2ccc(F)cc2)C[C@H]1c1nc(-c2cccnc2)no1	-25.4%[174 µM]	i	4.8%[70.6 µM]	-12.1%[172 µM]	3.7%[88.5 µM]
CS(=O)(=O)N1CCCN(C(=O)Nc2ccccc2F)CCNC(=O)CC1c1ccccc1 (stereo unspecified)	-17.8%	i	-1.1%	i	-1.6%
COc1cccc(NC(=O)O[C@@H]2CO[C@H]3[C@@H]2OC[C@@H]3Nc2nccc(-c3cccc(F)c3)n2)c1	?	i	-15.6%	44.7µM*	0.2%
CN(c1ccc(C(=O)N2CCn3nc(CO)cc3C2)cc1)S(C)(=O)=O	-19.6%	i	-11.0%	-11.2%	i
Cc1ccsc1C(=O)NC1CCN(c2cnn(CC3CC3)c(=O)c2)CC1	?	i	-11.8%	?	i
Cc1ccccc1CN1CC2(COCC1=O)CN(c1ccc(C(F)(F)F)cn1)C2	?	i	-0.9%[70.6 µM]	89.1µM*	?
COC1CN(c2cccc(F)c2)C12CCN(C(=O)NC(C)(C)C)CC2 (stereo unspecified)	-18.1%	i	-0.5%	?	i
Cc1cccc(N2CCN(C(=O)c3ccc4c(c3)C(O)CCCCCN4C)CC2)c1 (stereo unspecified)	?	i	-13.1%	?	i
COC1CC(=O)CCC(C)OC(=O)CC1O (stereo unspecified)	/	/	/	/	i
O=C(c1nccc2ccccc12)N1CCc2c(nc(-c3ccc(F)cc3)[nH]c2=O)C1	14.1µM*	i	-11.6%	?	i
Cc1ccc(CN2CCC3(CC2)CC(=O)N(c2ccccc2)c2ccccc2O3)cc1	39.8µM*	i	6.9%	31.6µM*	i
O=C1Nc2ccccc2C(=O)N2CC[C@H](NS(=O)(=O)c3cccs3)[C@@H]12	-22.1%[174 µM]	i	5.6%[70.6 µM]	-11.1%[172 µM]	-0.1%[88.5 µM]
COc1ccc(-n2cc(-c3ccnc(NCCC4CCCN4C)n3)cn2)cc1 (stereo unspecified)	?	?	-0.4%	?	-5.8%
